# PubChem BioAssay (Tox21)
# Values joined by “and” are separate entries in the source; they are usually repeats but may differ in a detail not shown here. Equal values may be shown once. Inconclusive results are not listed. A call without a number means that no potency is given here. More than one record can exist for a structure, and the calls need not agree. Active and inactive are the calls of the source. Unless noted, calls come from the whole dose curve; as a rule, active = well fitted curve in the direction sought with a large enough effect in the repeat runs; inconclusive = weak or mixed curves; inactive = no such curve, though single readings can be large; an effect the other way counts as inactive or inconclusive.
# Key:
# [1] = qHTS assay to identify small molecule antagonists of the estrogen related receptor (ERR) signaling pathway from Tox21 library - cell viability counter screen (AID 1224834); note: nearly all actives have a fitted effect of over 30% in size; note: potency is the fitted concentration of half-maximal effect
# In short: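 Viability readout (CellTiter-Fluor fluorescence, 30 min at 37 C) multiplexed with the ERR assay; cells treated 17.5 h at 37 C with compounds delivered in DMSO.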
# [2] = biological target: Luciferin 4-monooxygenase (Photinus pyralis) (UniProt P08659); assay: qHTS assay to identify small molecule inhibitors of firefly luciferase (AID 1224835); note: nearly all actives have a fitted effect of over 25% in size; note: potency is the fitted concentration of half-maximal effect
# In short: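 Inhibition of purified Photinus luciferase is measured by luminescence. Substrate levels (D-luciferin, ATP) sit at their KM values. Each compound is tested in a concentration series.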
# [3] = qHTS assay to identify small molecule agonists of the constitutive androstane receptor (CAR) signaling pathway - cell viability counter screen (AID 1224836); note: nearly all actives have a fitted effect of over 45% in size
# In short: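 Double-stable HepG2 hepatoma cells (hCAR plus CYP2B6-2.2kb) are treated for 23 h at 37 C with test compounds in 15-point concentration series. PK11195 at 0.75 uM final is co-added. Cell viability is quantified by CellTiter-Fluor.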
# [4] = qHTS assay to identify small molecule antagonists of the constitutive androstane receptor (CAR) signaling pathway - cell viability counter screen (AID 1224837); note: nearly all actives have a fitted effect of over 45% in size
# In short: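 Fluorescence from CellTiter-Fluor served as the viability signal. Human hepatoma HepG2 cells stably bearing hCAR and CYP2B6-2.2kb received compound plus CITCO (50 nM final) for 23 hr.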
# [5] = biological target: Nuclear receptor subfamily 1 group I member 3 (Homo sapiens) (UniProt Q14994); assay: qHTS assay to identify small molecule antagonists of the constitutive androstane receptor (CAR) signaling pathway (AID 1224838);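 note: HepG2 cells stably expressing hCAR with CYP2B6 luciferase reporter stimulated by CITCO; nearly all actives have a fitted effect of over 40% in size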; note: potency is the fitted concentration of half-maximal effect
# In short: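 Quantitative HTS in double-stable HepG2-CYP2B6-hCAR cells. After 4 h plating, cells get compound (15 concentrations) and CITCO at 50 nM final, incubate 24 h at 37 C, then ONE-Glo luminescence is read.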
# [6] = biological target: Nuclear receptor subfamily 1 group I member 3 (Homo sapiens) (UniProt Q14994); assay: qHTS assay to identify small molecule agonists of the constitutive androstane receptor (CAR) signaling pathway (AID 1224839); note: nearly all actives have a fitted effect of over 15% in size; note: potency is the fitted concentration of half-maximal effect;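 for activation: HepG2 cells stably carrying human CAR and a CYP2B6 luciferase reporter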
# In short: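 Readout: firefly luciferase luminescence via ONE-Glo. System: HepG2 double-stable for hCAR and CYP2B6-2.2kb. Conditions: 15-point compound titration, PK11195 at 0.75 uM final, 24 h incubation.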
# [7] = qHTS assay to identify small molecule antagonists of the estrogen related receptor signaling pathway with the pleiotropic PPARgamma coactivator (PGC) from Tox21 10K library - cell viability counter screen (AID 1224840; active = well fitted cell-killing curve with a large enough effect in the repeat runs, not every such curve was filed as active; note: nearly all actives have a fitted effect of over 40% in size)
# In short: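 Compounds in DMSO, alongside positive and negative controls, were pinned onto PGC/ERR cells (2,000 per well). Exposure lasted 17.5 hours at 37 C, followed by a 30-minute CellTiter-Fluor incubation and fluorescence reading.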
# [8] = biological target: Thyrotropin receptor (Homo sapiens) (UniProt P16473); assay: qHTS assay to identify small molecule agonists of the thyroid stimulating hormone receptor (TSHR) signaling pathway (AID 1224843; calls by dose curve; note: nearly all actives have a fitted effect of over 45% in size)
# In short: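 HEK293 cells stably bearing the thyrotropin receptor were plated at 800 cells/well and challenged with compound (30 min, RT). Accumulated cAMP was quantified via cAMP-d2 competing for cryptate-tagged antibody.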
# [9] = qHTS assay to identify small molecule agonists of the hypoxia (HIF-1) signaling pathway - cell viability counter screen (AID 1224844; calls by dose curve; note: nearly all actives have a fitted effect of over 50% in size)
# In short: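 Luminescent ATP content (CellTiter-Glo, 30 min, room temperature) served as the viability measure in HRE-bla ME-180 cells exposed to compounds for 17 hrs in low-serum medium (0.5% dialyzed FBS).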
# [10] = qHTS assay to identify small molecule agonists of H2AX (AID 1224845; active = well fitted activation curve with a large enough effect in the signal ratio in the repeat runs, not every such curve was filed as active; the % refers to the signal ratio)
# In short: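 Phospho-H2AX Ser139 measured by HTRF (ex 320 nm; em 665 and 620 nm) after 24 hr antibody incubation. Compounds, 15 concentrations, 0.76% DMSO, were applied to CHO-K1 cells for 3hr at 37C before lysis.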
# [11] = qHTS assay to identify small molecule agonists of the hypoxia (HIF-1) signaling pathway (AID 1224846; active = well fitted activation curve with a large enough effect in the signal ratio in the repeat runs, not every such curve was filed as active; the % refers to the signal ratio)
# In short: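 Measured by blue/green FRET after loading CCF4-AM: beta-lactamase expressed from a hypoxia response element in ME-180 cells. Test agents were delivered in DMSO and left 17 hrs; cells had been plated 5 hrs earlier in low-serum (0.5% dialyzed FBS) medium.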
# [12] = qHTS assay to identify small molecule agonists of H2AX - cell viability counter screen (AID 1224847; calls by dose curve;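 note: wild-type CHO-K1 cells; top concentration of the series differs between compounds; nearly all actives have a fitted effect of over 30% in size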)
# In short: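 For this counter screen, overnight-attached CHO-K1 cells received test compounds (15 concentrations, 0.76% DMSO final); 3 hr later at 37C, CellTiter-Glo reagent was added and luminescence recorded after 30 min at room temperature.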
# [13] = qHTS RealTime-Glo MT Cell Viability Assay in HepG2 cells - 24 hour (AID 1224867); note: nearly all actives have a fitted effect of over 50% in size
# In short: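 Luminescence read-out: viable HepG2 cells reduce a prosubstrate to a NanoLuc substrate, giving a signal proportional to live cell number. Reads taken at 0, 8, 16, 24, 32 and 40 h of compound exposure at 37 C.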
# [14] = qHTS RealTime-Glo MT Cell Viability Assay in HEK293 cells - 32 hour (AID 1224868); note: nearly all actives have a fitted effect of over 50% in size; note: potency is the fitted concentration of half-maximal effect
# In short: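 Nonlytic real-time viability readout: viable cells convert prosubstrate to NanoLuc substrate, giving luminescence proportional to live cell number. HEK293, 600 cells/well, compound added after 5 h, continuous culture at 37 C.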
# [15] = qHTS RealTime-Glo MT Cell Viability Assay in HepG2 cells - 40 hour (AID 1224870); note: nearly all actives have a fitted effect of over 50% in size
# In short: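 Real-time viability: cells seeded at 600 per well together with NanoLuc and cell-permeant prosubstrate, compounds added after 5 h incubation. Luminescence tracked at 0, 8, 16, 24, 32 and 40 h of exposure.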
# [16] = A CellTox Green Cytotoxicity Assay to monitor cytotoxicity in HEK293 cells - 0 hour (AID 1224869); note: nearly all actives have a fitted effect of over 50% in size
# In short: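 Each value comes from one timepoint of a single continuous run in which HEK293 cells with CellTox Green were exposed to compound for up to 40 h at 37 C, dye fluorescence rising with cell death.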
# [17] = qHTS assay to identify small molecule antagonists of the estrogen related receptor signaling pathway with the pleiotropic PPARgamma coactivator (PGC) from Tox21 10K library (AID 1224841; call rule not given here; note: potency is the fitted concentration of half-maximal effect)
# In short: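 Compound exposure ran 18 hours at 37 C in PGC/ERR cells (2,000/well) that had first rested 6 hours in a 37 C/5% CO2 incubator. Luciferase activity was then detected with One-Glo after a 30-minute room-temperature step.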
# [18] = qHTS assay to identify small molecule agonists of the estrogen related receptor signaling pathway with the pleiotropic PPARgamma coactivator (PGC) from Tox21 10K library (AID 1224842); note: nearly all actives have a fitted effect of over 15% in size
# In short: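 Luminescence from One-Glo (30 min, room temperature) measured after PGC/ERR cells had 18 h at 37 C with pinned compound (23 nL in DMSO). Cells had been seeded at 2,000 per well and pre-incubated 6 h.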
# [19] = qHTS assay to identify small molecule antagonists of the estrogen related receptor (ERR) signaling pathway from Tox21 library (AID 1224848); note: nearly all actives have a fitted effect of over 50% in size
# In short: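 Reading was by luminescence 30 min after ONE-Glo addition. Before that, ERR cells at 2,000 per well had rested 6 h at 37 C/5% CO2 and then received pin-tooled compounds in DMSO for 18 h at 37 C.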
# [20] = qHTS assay to identify small molecule agonists of the estrogen related receptor (ERR) signaling pathway from Tox21 library (AID 1224849; calls by dose curve; note: nearly all actives have a fitted effect of over 15% in size); details: ERR reporter cell line, ONE-Glo luciferase, 18 h; at 92.4 µM (top of the series)
# In short: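 We plated ERR reporter cells, waited 6 h, added compounds in DMSO by pin tool and incubated them 18 h at 37 C. ONE-Glo was then added and luminescence read after 30 min.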
# Nuclear receptor subfamily 1 group I member 3 (Homo sapiens), sequence (Q14994 whole entry, looked up): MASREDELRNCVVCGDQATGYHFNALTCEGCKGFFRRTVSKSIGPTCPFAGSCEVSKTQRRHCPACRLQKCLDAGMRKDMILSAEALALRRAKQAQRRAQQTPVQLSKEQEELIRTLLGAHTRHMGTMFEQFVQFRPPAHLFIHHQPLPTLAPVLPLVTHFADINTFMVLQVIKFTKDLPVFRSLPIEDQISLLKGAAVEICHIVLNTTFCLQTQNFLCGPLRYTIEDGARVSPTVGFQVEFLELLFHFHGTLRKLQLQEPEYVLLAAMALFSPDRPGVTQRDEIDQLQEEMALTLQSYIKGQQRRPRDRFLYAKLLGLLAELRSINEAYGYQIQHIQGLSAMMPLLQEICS
# Luciferin 4-monooxygenase (Photinus pyralis), sequence (P08659 whole entry, looked up): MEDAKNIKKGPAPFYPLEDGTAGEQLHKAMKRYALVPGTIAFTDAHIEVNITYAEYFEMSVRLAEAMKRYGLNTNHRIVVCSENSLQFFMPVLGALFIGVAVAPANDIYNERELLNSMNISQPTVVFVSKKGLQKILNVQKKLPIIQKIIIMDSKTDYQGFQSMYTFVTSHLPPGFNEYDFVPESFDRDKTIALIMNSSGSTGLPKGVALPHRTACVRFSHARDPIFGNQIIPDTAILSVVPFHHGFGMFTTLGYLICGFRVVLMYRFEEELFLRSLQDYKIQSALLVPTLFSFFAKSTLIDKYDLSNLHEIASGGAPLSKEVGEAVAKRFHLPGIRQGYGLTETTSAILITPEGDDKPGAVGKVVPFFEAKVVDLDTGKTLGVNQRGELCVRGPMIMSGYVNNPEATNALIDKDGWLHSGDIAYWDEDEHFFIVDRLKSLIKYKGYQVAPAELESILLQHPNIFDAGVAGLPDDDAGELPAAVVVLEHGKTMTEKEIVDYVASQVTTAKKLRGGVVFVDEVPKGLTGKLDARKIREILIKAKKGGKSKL
# Thyrotropin receptor (Homo sapiens), sequence (P16473 whole entry, looked up): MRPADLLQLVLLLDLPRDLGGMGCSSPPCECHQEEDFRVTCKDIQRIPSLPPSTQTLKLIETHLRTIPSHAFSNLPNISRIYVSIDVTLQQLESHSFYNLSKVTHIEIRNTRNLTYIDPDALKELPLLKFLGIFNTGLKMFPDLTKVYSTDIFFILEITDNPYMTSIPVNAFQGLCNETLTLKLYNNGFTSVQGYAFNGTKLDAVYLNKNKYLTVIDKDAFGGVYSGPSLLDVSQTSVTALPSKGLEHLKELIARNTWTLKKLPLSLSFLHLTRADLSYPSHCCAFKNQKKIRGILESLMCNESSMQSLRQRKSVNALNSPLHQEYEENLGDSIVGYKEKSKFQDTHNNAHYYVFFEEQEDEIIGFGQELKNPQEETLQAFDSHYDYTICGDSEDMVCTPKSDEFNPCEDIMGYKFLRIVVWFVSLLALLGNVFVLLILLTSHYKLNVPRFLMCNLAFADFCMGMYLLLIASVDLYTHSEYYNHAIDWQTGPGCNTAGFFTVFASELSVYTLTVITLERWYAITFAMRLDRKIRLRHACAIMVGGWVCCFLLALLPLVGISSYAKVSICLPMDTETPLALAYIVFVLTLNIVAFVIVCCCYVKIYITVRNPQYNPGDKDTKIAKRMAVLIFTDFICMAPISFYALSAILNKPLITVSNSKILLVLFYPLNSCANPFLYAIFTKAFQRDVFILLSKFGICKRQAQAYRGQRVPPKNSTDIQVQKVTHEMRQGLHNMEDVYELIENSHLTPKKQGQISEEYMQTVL
Structure (SMILES),Potency [1],Potency [2],Potency [3],Potency [4],Potency [5],Potency [6],Potency [7],Potency [8],Potency [9],Potency [10],outcome [11],Potency [12],outcome [13],Potency [14],outcome [15],Potency [16],Potency [17],Potency [18],Potency [19],"activity change, positive = activation [20]"
COc1ccc(C(=O)c2ccccc2)c(O)c1,inactive,31.2 µM (active) and 35.6 µM (active) and 30.9 µM (active),inactive,inactive,inactive,47.8 µM (active) and 48.6 µM (active),inactive,inactive,inactive,inactive,inactive,inactive,inactive,inactive and 9.77 µM (active),inactive,,,,,
CCCCCCCCCCCCCC(=O)OC(C)C,inactive,inactive,inactive,inactive,,,inactive,inactive,inactive,inactive,inactive,inactive,inactive,inactive and 2.45 µM (active),inactive,inactive,,,,
COc1ccccc1NC(=O)CC(C)=O,inactive,inactive,inactive,inactive,inactive,inactive,inactive,inactive,inactive,inactive,inactive,inactive,inactive,inactive,inactive,inactive,,,,
Cc1cnc(NC(=O)C2=C(O)c3ccccc3S(=O)(=O)N2C)s1,inactive,31.8 µM (active) and 22.4 µM (active) and 34.7 µM (active),inactive,inactive,,,inactive,,inactive,inactive,,inactive,inactive,inactive,inactive,inactive,,,,
C=CCOC(=O)CC(C)C,inactive,inactive,inactive,,inactive,inactive,inactive,inactive,inactive,inactive,inactive,inactive,inactive,inactive,inactive,,inactive,inactive,inactive,8.22% (inactive) and 2.25% (inactive)
C=C(C)OC(C)=O,inactive,inactive,inactive,inactive,inactive,inactive,inactive,inactive,inactive,inactive,inactive,inactive,inactive,inactive,inactive,,inactive,inactive,inactive,
NCCNc1cccc2ccccc12,68.5 µM (active) and inactive,inactive,inactive,inactive,inactive,inactive,inactive,,inactive,inactive,inactive,inactive,inactive,54.9 µM (active) and 53.6 µM (active) and inactive,inactive,,,,,
C/C=C/c1ccc(O)c(OC)c1,inactive,inactive,inactive,inactive,inactive,inactive,inactive,inactive,inactive,inactive,inactive,inactive,inactive,inactive,inactive,inactive,,,,
NC(=O)c1ccc([N+](=O)[O-])cc1Cl,inactive,inactive,inactive,inactive,inactive,inactive,inactive,inactive,inactive,inactive,inactive,inactive,inactive,inactive,inactive,inactive,,,,
CC(C)=CCC/C(C)=C/CO,inactive,inactive,inactive,inactive,,,inactive,inactive,inactive,inactive,,inactive,inactive,inactive,inactive,,,,,
CCCCOC(=O)CCCCCCCCC(=O)OCCCC,inactive,inactive,inactive,,inactive,inactive,inactive,inactive,inactive,inactive,inactive,inactive,inactive,inactive,inactive,inactive,,,,
CCN(CC)CCOC(=O)c1ccc(N)cc1,inactive,inactive,inactive,inactive,inactive,inactive,inactive,inactive,inactive,inactive,,inactive,inactive,inactive,inactive,,inactive,inactive,inactive,
Oc1cccc(O)c1,inactive,inactive,inactive,inactive,,,inactive,inactive,inactive,inactive,inactive,inactive,inactive,inactive,inactive,inactive,18.8 nM (active) and inactive,inactive,inactive,
CCOC(=O)C(C)(C)Oc1ccc(Cl)cc1,inactive,inactive,inactive,inactive,,,inactive,inactive,inactive,inactive,,inactive,inactive,inactive,inactive,,inactive,inactive,inactive,
COC(=O)c1ccc(C=O)cc1,inactive,inactive,inactive,,inactive,inactive,inactive,,inactive,inactive,inactive,inactive,inactive,inactive,inactive,inactive,inactive,inactive,inactive,
CCCCCCCCOc1ccc(C(=O)c2ccccc2)c(O)c1,inactive,inactive,inactive,inactive,7.5 µM (active),inactive,inactive,inactive,inactive,inactive,inactive,inactive,inactive,inactive,inactive,,inactive,inactive,inactive,
